Source: PubChem BioAssay (NCI)
This is part of a sample that, as a whole, favours compounds with a hit. Of some 79,000 tested, about 15% had one in any assay. Unmarked numbers belong to inactive results. Active and inactive are the calls of the source. Rule as the data show it: active = growth inhibition above about 70%; inactive = the rest.

How the values were obtained:
[1] = NCI Yeast Anticancer Drug Screen. Data for the rad50 strain (AID 155);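 also: 0% = growth of vehicle-only cultures of the same strain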; conditions: S. cerevisiae rad50 strain growth inhibition; at 50.0 µM; stronger effect = higher value
Method in brief: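 Compounds were tested on a yeast strain with an engineered DNA damage repair alteration; the reported value is growth inhibition normalised to vehicle treatment.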

[2] = NCI Yeast Anticancer Drug Screen. Data for the mec2-1 strain (AID 157); conditions: S. cerevisiae mec2-1 strain, at 50.0 µM, stronger effect = higher value
Method in brief: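 Using mec2-1 yeast: add compound, measure growth, express inhibition versus vehicle-treated cultures.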

[3] = NCI Yeast Anticancer Drug Screen. Data for the sgs1 mgt1 strain (AID 161);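 also: 0% = growth of cultures given vehicle only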; conditions: S. cerevisiae sgs1 mgt1 strain, at 50.0 µM, stronger effect = higher value
Method in brief: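 This yeast growth screen uses a strain with defined DNA-repair lesions; compound-treated growth is compared with vehicle-treated growth.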

[4] = NCI Yeast Anticancer Drug Screen. Data for the cln2 rad14 strain (AID 165);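 also: 0% = growth equal to vehicle treated cultures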; conditions: S. cerevisiae cln2 rad14 strain, at 50.0 µM, stronger effect = higher value
Method in brief: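 Yeast strain cln2 rad14, bearing defects in cell cycle control and DNA repair, serves as the test system; values reflect growth inhibition compared with vehicle.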

[5] = NCI Yeast Anticancer Drug Screen. Data for the bub3 strain (AID 167); conditions: S. cerevisiae bub3 mutant strain, at 50.0 µM, stronger effect = higher value
Method in brief: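 Growth of a checkpoint-deficient yeast mutant is measured after compound exposure. Values represent inhibition relative to vehicle.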

[6] = NCI Yeast Anticancer Drug Screen. Data for the mlh1 rad18 strain (AID 175); conditions: S. cerevisiae mlh1 rad18 strain growth inhibition; at 50.0 µM; stronger effect = higher value
Method in brief: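 Steps: expose repair-defective yeast to compound; measure growth; express inhibition against vehicle-treated controls.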

SMILES | growth inhibition [1] | growth inhibition [2] | growth inhibition [3] | growth inhibition [4] | growth inhibition [5] | growth inhibition [6]
CN(C)P(=O)(N(C)C)N1CCCCC1 | -6.35% | -10.2% | 0.3% | -22% | -23.6% | -4.3%
CC(C)c1cc2c(c(O)c1O)[C@@]1(C(=O)O)CCCC(C)(C)[C@@H]1CC2 | 91.8% (active) | 93.5% (active) | 93.3% (active) | 92% (active) | 92.3% (active) | 92.3% (active)
CCOC(=S)S.[Cu+2] | 2.55% | 4.1% | -2.85% | -33.6% | -36% | -17.1%
Nc1ccc(C(=O)N/N=C/c2ccc(N(CCBr)CCBr)cc2)cc1 | 42.9% | 22.4% | 25.5% | 1.95% | 5.3% | 54.2%
NC(=O)c1c[se]c(C2OC(CO)C(O)C2O)n1 (stereo not given) | -13.1% | -8.75% | -9.75% | -3.25% | -14.8% | -9.95%
CCOC(=O)C1C(C=C(C)C)C1(C)C (stereo not given) | -14.3% | -17.4% | -8.8% | -10.8% | -16.6% | -3.95%
O=C(C[n+]1ccccc1)C1CCCC2CC3CCCCC3CC21 (stereo not given) | 1.9% | 18.3% | 29.9% | 13.8% | 22.1% | 37.6%
NC(=O)C(Cl)c1ccccc1 (stereo not given) | -17.2% | -25.9% | -24.8% | -23.6% | -23.9% | -9.15%
Nc1nc(-c2ccccc2)c[se]1 | 63.6% | 32.3% | 30.6% | 16.6% | -7.65% | 31.4%
CC(=O)OCC1OC(n2ncc3c(N4CC4)ncnc32)C(OC(C)=O)C1OC(C)=O (stereo not given) | 7.7% | -12.6% | -21.3% | 6.65% | 1.45% | 4.25%
OCC1CCCN2CCCCC12 (stereo not given) | 1.2% | 0.35% | -4.2% | -39.1% | -20.4% | 7.35%
N=c1nc(N)n2c(N)nc(=N)n12 | 19.9% | 12.7% | -1.55% | 4.05% | -1.75% | 2.45%
C/C=C\CC1(C/C=C/C)C(=O)NC(=O)NC1=O | 2.25% | -7.45% | -5.05% | -17.6% | -8.9% | 1.25%
CCOC(=O)C1=C(C)/C(=C\c2[nH]c(C)c(C(=O)OCC)c2C)N=C1C | 8.95% | 13.7% | 23% | 8.95% | 19.5% | 19.9%
CC(C)OP(=O)(OC(C)C)C(=O)Nc1ccc(Cl)cc1 | -24.9% | 16.1% | 5.85% | -29.9% | 16.5% | -8%
COc1cc2c(cc1O)-c1c(OC)c(O)cc3c1C(C2)N(C)CC3 (stereo not given) | -20.6% | -22.4% | -22.6% | -16.4% | -24.4% | -46.9%
O=C1c2ccccc2C(=O)N1N1CC1c1ccccc1 (stereo not given) | -8.2% | -36.1% | 8.1% | 18.2% | 6.5% | -1%
Oc1ccccc1C=NCCN=Cc1ccccc1O.[Fe] | 11.8% | 22.2% | 5.35% | 6.25% | 46% | 13.6%
CCOP(=O)(CCP(=O)(OCC)OCC)OCC.C[CH2][Sn]([Cl])([Cl])[CH2]C | 42.9% | 52.1% | 45.5% | 46% | 42.1% | 41%
CC(NC(=O)c1c(O)[nH]c(=S)[nH]c1=O)c1ccc([N+](=O)[O-])cc1 (stereo not given) | 17.9% | 13.8% | 35.8% | 19.4% | 12.1% | 14.6%

SMILES | growth inhibition [1] | growth inhibition [2] | growth inhibition [3] | growth inhibition [4] | growth inhibition [5] | growth inhibition [6]
NC1CC=C(COC(=O)C(O)(c2ccccc2)C2CC2)CC1 (stereo not given) | -12.9% | -14.7% | -23.6% | 3.65% | -7.4% | -31.4%
NP(=O)(Oc1cccc2c(OP(N)(=O)N(CCCl)CCCl)cccc12)N(CCCl)CCCl (stereo not given) | 6.95% | -3.65% | 8.1% | -29.7% | -3.25% | 16.9%
CCCC/C=C(/C)C1(CC)C(=O)NC(=O)NC1=O | 5.05% | 14.2% | -2% | -28.1% | -7.3% | 4.6%
O=CC1(c2ccccc2)CCN(Cc2ccccc2)CC1 | 38.8% | -16.1% | 45.1% | 41.3% | 38.1% | 17.4%
COC1C(OC(=O)/C=C/C=C/C=C/C=C\C(=O)O)CCC2(CO2)C1C1(C)OC1CC=C(C)C (stereo not given) | 9.95% | -1% | -19.3% | 0.95% | -8.7% | 24.1%
OC(c1ccccc1)C(c1ccccc1)N1CCOCC1 (stereo not given) | -8.45% | 4.1% | -1.3% | 1.65% | 7.9% | 9.75%
c1cc(C2O[C@H]3CCCN3[C@@H]2c2ccncc2)ccn1 (stereo not given in full) | -30.6% | -17.9% | 1.15% | 2.85% | -14.8% | -25.4%
N#CCc1ccccc1.N#CCc1ccccc1.[C-]#[O+].[C-]#[O+].[C-]#[O+].[C-]#[O+].[W] | -10.9% | -16.2% | -7.1% | -33.2% | -5.05% | -11.3%
NCCc1c[nH]c2ccccc12 | 10.8% | -3.3% | -15.8% | 9% | -0.75% | -12.8%
CC(=N\O)/C(C)=N/O.CC(=N\O)/C(C)=N/O.CC(=N\O)/C(C)=N/O.CC(=N\O)/C(C)=N/O.[Cu].[Cu] | -7.15% | 12.9% | -22.1% | -8.2% | -13.9% | -4.2%
CC(C(=O)c1ccccc1)N(C)Cc1ccccc1 (stereo not given) | -27.4% | -2.05% | 6.75% | -36.7% | 42.5% | 17.1%
CN1CCC(O)(c2ccccc2)C(O)C1 (stereo not given) | 11.2% | 29.1% | 23.5% | 32.3% | -4% | 39.2%
COc1ccc2c(c1O)C13C=C(OS(=O)(=O)c4ccc(C)cc4)C=CC1C(C2)N(C)CC3 (stereo not given) | 40.3% | -4.2% | 34.9% | 13.9% | -1.85% | 3.55%
PCc1ccccc1.[Cl][Hg][Cl] | -34.7% | 12.7% | 14.2% | -59.4% | -6% | 12.6%
O=C1NC2NC3NC(=O)NC3NC2N1 (stereo not given) | 3.6% | 1.85% | 0.2% | -5.25% | 10.2% | -24.4%
Oc1ccccc1C=NCCN=Cc1ccccc1O.[Cu] | 15.4% | -25.9% | -4.75% | -36.4% | 3.55% | -7.7%
O=P(Nc1ccc2ccccc2c1)(Nc1ccc2ccccc2c1)N(CCCl)CCCl | -4.3% | -3.5% | 4.7% | 4.2% | -12.3% | -12.8%
N#CS.[Co+3].[NH-]CC[NH-].[NH-]CC[NH-].[NH-]CC[SH2+] | 12.2% | 43% | 13.2% | 3.2% | 35.6% | 9.65%
COc1ccc(N)cc1OC | -2.15% | 1.35% | -4.8% | -12.2% | 6.7% | -5.4%
N#CC(C#N)=Cc1ccc(C=C(C#N)C#N)cc1 | -30.4% | -40.5% | -15.9% | -14.8% | -15.8% | -8.75%
